From PubChem
A selection: hits, their analogues and other compounds. The true share with any hit is near 19%.
HT1080 IDH1KD tx – HT-1080 IDH1 knockdown cell toxicity (counter line). 360,000 compounds, 2% hits. Potency, µM (titrated, usually from 46.1 µM), for the others: at the top dose activity, negative = toxicity, actives largely listed as cytotoxic. HT-1080 IDH1 knockdown viability, ATP luminescence, 48 h. AID 686971;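 further: potency means the concentration at half of the fitted maximal effect; 0% = DMSO wells and -100% = cell-free medium wells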
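Viability of IDH1-knockdown HT-1080 fibrosarcoma cells was assessed by CellTiter-Glo after 48 h at 37 °C with titrated compound; concentration-effect curves were classified by fit quality and response size.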
IL-1B inflam inh – inflammasome signaling inhibition, IL-1 beta readout | THP-1 LPS/ATP IL-1B secretion, AlphaLISA, 16 h; hits give low values | activity change, % at 57.5 µM | 360,000 compounds, 4.7% hits; in the data active means activity change below about -50%; inconclusive means mostly about -30% to -49%
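THP-1 cells pretreated 1 hr with compounds (up to 57.5 uM final), then stimulated with LPS (250 ng/mL final) plus ATP (1.25 mM final); secreted IL-1B measured by AlphaLISA after 16 hr, decreased signal indicating inhibition.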
TDP1 cell CPT – DT40-hTDP1 cell growth loss with CPT; chicken DT40 Tdp1-/-;hTDP1 cells + 20 nM CPT, ATP luminescence, 48 h; Potency, µM (highest dose often 46.2 µM), for inactives: at the top dose activity change, negative = growth inhibition, actives largely listed as inhibitors; 420,000 compounds, 12% hits; AID 686979; further: potency means the concentration at half of the fitted maximal effect; nearly all actives have a fitted effect of over 55% in size
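Chicken DT40 Tdp1-/- cells complemented with human TDP1, 400 cells/well, exposed to compounds plus 20 nM camptothecin for at least 48 h at 37 C; viability read as ATP content by CellTiter-Glo luminescence.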
HT1080-NT tox – kills 2HG-producing HT-1080-NT fibrosarcoma cells. HT-1080-NT fibrosarcoma viability, CellTiter-Glo ATP luminescence, 48 h. Potency, µM (highest dose often 46.1 µM), for inactives: at the top dose activity, negative = less viability, hits mostly cytotoxic. 360,000 compounds, 1.6% hits;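 further: NT is the 2HG producing partner of a matched IDH1 knockdown line; potency means the concentration at half of the fitted maximal effect; 0% = DMSO-treated cells and -100% = media-only wells without cells; nearly all actives have a fitted effect of over 55% in size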
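750 cells/well, RPMI + 5% FBS; 2 h settle, compound pin-transfer, 48 h at 37 degrees C. CellTiter-Glo 10 min RT, luminescence. Normalized to DMSO and media-only wells.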
TDP1 cell noCPT – qHTS for Inhibitors of human tyrosyl-DNA phosphodiesterase 1 (TDP1): qHTS in cells in absence of CPT; DT40 Tdp1-/- hTDP1 cells, no CPT, ATP luminescence, 48 h; Potency, µM (top dose mostly 46.2 µM), for the others: top-dose activity change, negative = growth inhibition, actives largely listed as inhibitors; 420,000 compounds, 15% hits; AID 686978, 2013; further: potency means the concentration at half of the fitted maximal effect; nearly all actives have a fitted effect of over 55% in size
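No-CPT arm: Tdp1-/-;hTDP1 DT40 cells (400/well) plus compounds, incubated ≥48 hr at 37 °C. Readout CellTiter-Glo luminescence.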
ELG1 repair inh – ELG1-dependent DNA repair inhibition. HEK293T ELG1-luciferase reporter, luminescence, 16 h; DNA damage induced by 5-fluorouridine. Potency, µM (highest dose often 46.1 µM), without a hit: top-dose activity change, negative = inhibition, actives largely listed as inhibitors. 330,000 compounds, 2.3% hits. AID 504467; further: potency means the concentration at half of the fitted maximal effect; nearly all actives have a fitted effect of over 55% in size
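HEK293T cells expressing luciferase-tagged ELG1 (2,000/well) received 5-Fluorouridine plus compound or DMSO for 16 hr at 37 °C. Luciferase was read by ONE-Glo luminescence after 30 min at room temperature.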
Numbers without * were called inactive. Unless noted, the call rests on the fitted dose curve; in most records, active means well fitted curve in the direction sought with a large enough effect; inconclusive means small, poorly fitted or top-dose-only effect, or another doubt; inactive means no such curve, though single readings can be large; an effect the other way counts as inactive or inconclusive. Unless noted, on the % scale 0 is the no-effect control and ±100 the full control effect.

What do the screens show for `CN(Cc1ccccc1F)c1cc2c(c3c1ccn3C)C1CCC2C1` (centres undefined)?
HT1080 IDH1KD tx: -9.5%; IL-1B inflam inh: 0.0; TDP1 cell CPT: inconclusive; HT1080-NT tox: -7.8%; TDP1 cell noCPT: 23.1µM*

How did Cc1ccc(Cl)cc1N1CCN(C(=O)C2CCN(S(=O)(=O)c3cccc4nonc34)CC2)CC1 do in these assays?
TDP1 cell CPT: 11.6µM*; TDP1 cell noCPT: 7.31µM*

Results for c1ccc(CNc2c(-c3cccc(SC4CCCCC4)c3)nc3ccccn23)cc1 ?
HT1080 IDH1KD tx: inconclusive; IL-1B inflam inh: -28.4; TDP1 cell CPT: inconclusive; HT1080-NT tox: inconclusive; TDP1 cell noCPT: inconclusive; ELG1 repair inh: inconclusive

How did O=C(NCCCN1CCOCC1)c1cn(-c2ccccc2)nc1-c1ccc(Br)cc1 do in these assays?
HT1080 IDH1KD tx: -26.0%; IL-1B inflam inh: inconclusive; TDP1 cell CPT: inconclusive; HT1080-NT tox: -14.6%; TDP1 cell noCPT: 16.4µM*; ELG1 repair inh: inconclusive

How did COc1ccc(CCNC(=O)c2c(O)nc3c(C)cccn3c2=O)cc1 do in these assays?
TDP1 cell CPT: 16.4µM*; TDP1 cell noCPT: inconclusive

Results for CC1CCC2(CC1)NC(=O)N(Cc1cccc(C(F)(F)F)c1)C2=O (centres undefined) ?
HT1080 IDH1KD tx: -16.9%; IL-1B inflam inh: 24.4; TDP1 cell CPT: 18.4µM*; HT1080-NT tox: -5.1%; TDP1 cell noCPT: inconclusive; ELG1 repair inh: inconclusive

What do the screens show for `O=C(N/N=C/c1ccc(F)cc1)c1cc[n+]([O-])cc1`?
HT1080 IDH1KD tx: 18.9%; IL-1B inflam inh: -7.9; TDP1 cell CPT: inconclusive; HT1080-NT tox: 18.7%; TDP1 cell noCPT: -9.6%; ELG1 repair inh: 9.5%

How did Cc1csc(=O)n1CCC(=O)NCc1ccc(F)cc1 do in these assays?
HT1080 IDH1KD tx: 5.9%; IL-1B inflam inh: 17.3; TDP1 cell CPT: -3.9%; HT1080-NT tox: 1.8%; TDP1 cell noCPT: 19.1%; ELG1 repair inh: inconclusive

What do the screens show for `Cc1ccc(C(=O)N2c3nc(-c4ccco4)nn3C3(CCCCC3)[C@@H]3CCCC[C@@H]32)cc1`?
TDP1 cell CPT: 16.4µM*; TDP1 cell noCPT: 14.6µM*

Results for CCCC(=O)N1CCN(c2nnc(-c3ccccc3)c3ccccc23)CC1 ?
HT1080 IDH1KD tx: 0.3%; IL-1B inflam inh: -51.3*; TDP1 cell CPT: -18.6%; HT1080-NT tox: -1.2%; TDP1 cell noCPT: -13.8%; ELG1 repair inh: -15.0%

Results for Cc1ccc2nc(-c3ccc4c(c3)NC(=O)CO4)cn2c1 ?
HT1080 IDH1KD tx: 11.3%; IL-1B inflam inh: 20.6; TDP1 cell CPT: 0.2%; HT1080-NT tox: 27.0%; TDP1 cell noCPT: inconclusive; ELG1 repair inh: inconclusive

How did CNS(=O)(=O)c1cccc(C(=O)OCc2cc(=O)oc3c(C)c(O)ccc23)c1 do in these assays?
HT1080 IDH1KD tx: -16.9%; IL-1B inflam inh: 5.0; TDP1 cell CPT: inconclusive; HT1080-NT tox: inconclusive; TDP1 cell noCPT: 18.4µM*; ELG1 repair inh: 23.1µM*

Results for COc1ccc(NC(=O)COc2nc3ccccc3nc2N2CCOCC2)c(OC)c1 ?
HT1080 IDH1KD tx: 0.1%; IL-1B inflam inh: -0.6; TDP1 cell CPT: -4.7%; HT1080-NT tox: 11.5%; TDP1 cell noCPT: -26.5%; ELG1 repair inh: -2.3%
